According to PubChem BioAssay (NCI):
About 79,000 compounds went through this panel and 15% of them were active in at least one assay; those are over-represented in the sample as a whole. Active and inactive are the calls of the source. Rule as the data show it: active = growth inhibition above about 70%; inactive = the rest. Where a SMILES comes first, the peptide text is derived from it.

What was measured:
[1] = NCI Yeast Anticancer Drug Screen. Data for the rad50 strain (AID 155);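 also: 0% = growth of vehicle-only cultures of the same strain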; details: S. cerevisiae rad50 strain growth inhibition; at 50.0 µM; stronger effect = higher value
Summary of the method: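 Genetically altered yeast (DNA repair pathway); compound treatment; growth inhibition vs vehicle ctrl.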

[2] = NCI Yeast Anticancer Drug Screen. Data for the mec2-1 strain (AID 157); details: S. cerevisiae mec2-1 strain, at 50.0 µM, stronger effect = higher value
Summary of the method: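 mec2-1 yeast strain, carrying an alteration in DNA damage repair or cell cycle control, was exposed to compounds; growth inhibition was measured relative to vehicle-treated controls.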

[3] = NCI Yeast Anticancer Drug Screen. Data for the sgs1 mgt1 strain (AID 161);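 also: 0% = growth of cultures given vehicle only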; details: S. cerevisiae sgs1 mgt1 strain, at 50.0 µM, stronger effect = higher value
Summary of the method: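 Growth of a repair-deficient yeast mutant was monitored after compound treatment and expressed as inhibition relative to vehicle-treated cultures.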

[4] = NCI Yeast Anticancer Drug Screen. Data for the cln2 rad14 strain (AID 165);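 also: 0% = growth equal to vehicle treated cultures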; details: S. cerevisiae cln2 rad14 strain, at 50.0 µM, stronger effect = higher value
Summary of the method: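 Yeast carrying cln2 and rad14 alterations (cell cycle control and DNA damage repair) were exposed to compounds. Growth inhibition was measured against vehicle-treated controls.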

[5] = NCI Yeast Anticancer Drug Screen. Data for the bub3 strain (AID 167); details: S. cerevisiae bub3 mutant strain, at 50.0 µM, stronger effect = higher value
Summary of the method: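 Yeast carrying a defined mutation is treated with each compound, and growth is compared with that of vehicle-exposed cells to give inhibition.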

[6] = NCI Yeast Anticancer Drug Screen. Data for the mlh1 rad18 strain (AID 175); details: S. cerevisiae mlh1 rad18 strain growth inhibition; at 50.0 µM; stronger effect = higher value
Summary of the method: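 Growth inhibition of the yeast strain was measured after compound exposure and expressed relative to vehicle-treated controls. The strain carries defined defects in DNA damage repair.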

Measured: growth inhibition

Cc1ccnc(SCC(=O)O)n1
inactive: [1] -4.35% | [2] -1.9% | [3] 5.45% | [4] 12.9% | [5] 10.6% | [6] 4.95%

CCCCCCCCCC1OCC(COCC)O1 (stereo not given)
inactive: [1] -2.6% | [2] -9% | [3] 7.5% | [4] -17.4% | [5] 14.8% | [6] -7.15%

C=CCSc1nc2ccc(N3C(=O)C4C5C=CC(C5)C4C3=O)cc2s1 (stereo not given)
inactive: [1] -15.2% | [2] -2.75% | [3] -6.35% | [4] -17.6% | [5] -8.3% | [6] -27.9%

CC1(C)CC(=O)C2(C)C(C1O)C2C1C2C(O)C(C)(C)CC(=O)C21C (stereo not given)
inactive: [1] -11.2% | [2] 3.25% | [3] -5.3% | [4] -6.75% | [5] 8.2% | [6] -16.1%

O=C1c2ccccc2-c2c1c1ccccc1c(=O)n2Cc1ccccc1
inactive: [1] 6.1% | [2] -14.2% | [3] 2.85% | [4] 8.05% | [5] -16.9% | [6] -63.8%

CCO/C(O)=c1/s/c(=C2/SC(=S)N(c3ccc(C)cc3)C2=O)n(-c2ccccc2)c1=N
inactive: [1] -3.8% | [2] -16.8% | [3] -16.4% | [4] -55.5% | [5] -21.4% | [6] -28.4%

CCC(C(C)=O)C(C)C (stereo not given)
inactive: [1] 5.2% | [2] 6.55% | [3] 8.6% | [4] 7.2% | [5] -2% | [6] 13.3%

Cc1cc2c(cc1C)NC1=C(N2)OC(c2ccc(Cl)cc2)C1=O (stereo not given)
inactive: [1] 19.9% | [2] 16.2% | [3] 44.6% | [4] 2% | [5] 21.1% | [6] 44.1%

COc1ccc(N=Nc2c(C)c(C#N)c(=S)n(C3OC(COC(C)=O)C(OC(C)=O)C(OC(C)=O)C3OC(C)=O)c2-c2ccccc2)cc1 (stereo not given)
inactive: [1] -8.55% | [2] -8.9% | [3] -20.6% | [4] 9.05% | [5] 8% | [6] -5.1%

Cc1ccc2c(c1)N=C(Nc1ccccc1)N=S2(C)=O (stereo not given)
inactive: [1] 2.95% | [2] -18.7% | [3] 0.45% | [4] -11.7% | [5] -7.55% | [6] -41.5%

CNC(=S)C(N)CCCC1NC(=S)N(C)C1=O (stereo not given)
inactive: [1] 7% | [2] 6.8% | [3] -21.9% | [4] 16.7% | [5] 8.95% | [6] 0.7%

CCC(C)CC(C)C1=NC(C)(C)CC(C)O1 (stereo not given)
inactive: [1] 3.65% | [2] -6.55% | [3] 0.75% | [4] -16.6% | [5] 0.2% | [6] 8.3%

CCNCC1COc2ccccc2O1 (stereo not given)
inactive: [1] -0.3% | [2] 3% | [3] -7% | [4] -15.8% | [5] -4.8% | [6] -1%

CC(=O)Nc1ccc(S(=O)(=O)Nc2cc(Cl)cc(Cl)c2)cc1
inactive: [1] 15.7% | [2] -10.2% | [3] -0.05% | [4] 8.75% | [5] 2.1% | [6] -7.1%

O=S(CCCl)c1ccccc1 (stereo not given)
inactive: [1] -8.3% | [2] -13.2% | [3] 3.35% | [4] 10.4% | [5] -7.05% | [6] 4.9%

CNCC(SC)c1ccc(O)c(O)c1 (stereo not given)
inactive: [1] -9.8% | [2] -14.8% | [3] -20.4% | [4] -15.7% | [5] -31% | [6] -2.6%

Nc1nc(-c2cc(Br)ccc2N=NN2CCOCC2)nc2ccc(Br)cc12
active: [1] 98.8% | [2] 99.1% | [3] 99.3% | [4] 98.8% | [5] 99% | [6] 99%

O=C(CCN1CCCC1)c1ccccc1
inactive: [1] -25.1% | [2] -15.1% | [3] -11.4% | [4] 5.45% | [5] -10.6% | [6] -11.1%

CCN1C(=O)c2ccccc2C1=O
inactive: [1] 11.8% | [2] -9.85% | [3] -5.25% | [4] -16.9% | [5] 5.95% | [6] 24.1%

NC(=O)SCC(=O)Nc1ccccc1O
inactive: [1] 14.6% | [2] -27.4% | [3] 2.25% | [4] 0.05% | [5] 0.85% | [6] -9.5%

COc1cc(/C=N/N2CN(C(C)C(=O)O)B(NCCC(C)C)N=C2N)cc(OC)c1 (stereo not given)
inactive: [1] 0.85% | [2] -10.4% | [3] 22% | [4] -3.7% | [5] 23.6% | [6] -6%

CN(C)Cc1cn(C[Si](C)(C)C)c2ccccc12
inactive: [1] 18.6% | [2] -3.25% | [3] 7.7% | [4] 0.35% | [5] 3.75% | [6] 13.2%

CC(C)Oc1ccc(C(=O)O)cc1
inactive: [1] 23.6% | [2] 5.05% | [3] 4.75% | [4] -0.15% | [5] -19.1% | [6] 14.1%

C[C@H](N)C(O)/C=C/c1ccccc1 (stereo not given in full)
inactive: [1] 5.1% | [2] -9.05% | [3] -0.7% | [4] -2.55% | [5] -0.3% | [6] -7.05%

COc1ccc2c3c(ccc2c1)C1CC(=O)CC1CC3 (stereo not given)
inactive: [1] 30.6% | [2] -11.2% | [3] 54.8% | [4] 12.2% | [5] 61% | [6] 14.7%

CC(=O)NC(CO)C(=O)NC(Cc1ccc(O)cc1)C(=O)NCC(N)=O (stereo not drawn) (Ac-Ser-Tyr-Gly-NH2; configuration not given here)
inactive: [1] -26.7% | [2] -23.5% | [3] -9.4% | [4] 18.8% | [5] 10.9% | [6] -6.8%

CC1=NOC2(C1)C(=O)Nc1ccccc12 (stereo not given)
inactive: [1] 23.2% | [2] 9.5% | [3] 8.55% | [4] 11.3% | [5] 2.85% | [6] 18.4%

C[C@@H](C1CCC2C3C(=CC(=O)[C@@]21C)[C@H](C)[C@]1(CCC(=O)O1)C1OC31)[C@H]1C[C@]2(C)O[C@@](C)(O1)OC2(C)C (stereo not given in full)
inactive: [1] -11.2% | [2] -0.9% | [3] -25.9% | [4] -4.85% | [5] -14.2% | [6] 9.15%

C=CCOc1cc(NC(=S)c2ccoc2C)ccc1OC
inactive: [1] -17.4% | [2] -3.15% | [3] -10% | [4] -2.7% | [5] -3.35% | [6] -52.9%

CCCCCCCCCC/C=C/c1c(C)[nH]c2ccccc2c1=O
inactive: [1] -11.9% | [2] 8.7% | [3] -6.3% | [4] -6.5% | [5] -8.45% | [6] -11.1%

CCSCC1C(=O)C23C(O)C1CCC2C12COC3(O)C(O)C1C(C)(C)CCC2O (stereo not given)
inactive: [1] 16.6% | [2] 18.4% | [3] 7.45% | [4] 10.9% | [5] 2.4% | [6] 7.05%

NSC(=S)NCc1ccco1
inactive: [1] 1% | [2] -2.95% | [3] 7.75% | [4] -52.1% | [5] 15.8% | [6] 13.7%

CSc1ccccc1N1C(=O)CSC1=S
inactive: [1] -7.8% | [2] 4.4% | [3] 41.5% | [4] 19.1% | [5] -4.1% | [6] 22.2%

CCCCCCCCCCS(C)(=O)=O
inactive: [1] -19.4% | [2] -3.95% | [3] -7.25% | [4] -16.4% | [5] -24.9% | [6] -24.6%

COC(=O)C(Br)(C(=O)OC)C(c1ccccc1)c1ccccc1
inactive: [1] 38.1% | [2] 41.3% | [4] 26.2% | [5] 41.8% | [6] 37.3%
active: [3] 72.3%
